Hits are enriched below; roughly 21% of the tested compounds scored in any of these assays.
Shiga inhibitor: inhibitors of Shiga toxin in Vero cells; inhibition, % at 38.7 µM; 290,000 tested, 9.2% active; Vero cells, Shiga toxin protein synthesis inhibition reporter; in the data active = inhibition mostly above about 28%, no sharp cut-off; inactive = mostly below about 43%
Pf growth 96h: inhibits malaria parasite growth, 96 h. P. falciparum luciferase reporter growth, 96 h. Potency, µM (top dose mostly 28.7 µM), usual class: inhibitors. 320,000 tested, 6.9% active
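96 h incubation, 37 C, 5% CO2, of luciferase-reporter P. falciparum-infected RBCs (2% hematocrit, 0.05% parasitemia final) with test compounds; endpoint luminescence.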
Pf growth 48h: P. falciparum growth inhibition at 48 hours (one generation); P. falciparum luciferase growth in erythrocytes, 48 h; Potency, µM (doses to about 28.7 µM), hits mostly inhibitors; 310,000 tested, 5.9% active; AID 504832
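Firefly luciferase activity from engineered P. falciparum reports growth; inhibitors lower the luminescent signal. Cultures contained 2% hematocrit erythrocytes at 0.1% final parasitemia.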
Cycloheximide cs: counter-screen hit for Shiga toxin inhibitors, cycloheximide; cell reporter, cycloheximide protein synthesis inhibition counterscreen; max response, %; 300,000 tested, 12% active; in the data active = max response mostly above about 13%, no sharp cut-off; inactive = mostly below about 14%; note: read at 38.3 µM for the half of the compounds with a filed dose
Large screens that a line does not name were inactive. Unless noted, calls come from the whole dose curve; as a rule, active = well fitted inhibition curve with a large enough effect; inconclusive = small, poorly fitted or top-dose-only effect, or another doubt; inactive = no such curve, though single readings can be large or run the other way.

COc1ccc2c(c1)CC/C(=C\C=C\c1ccccc1OC)C2=O	Shiga inhibitor 89, Pf growth 96h inconclusive, Cycloheximide cs 38
CC(=O)N1CCN(c2ccnc3cc(Cl)ccc23)CC1	Pf growth 96h 11.7µM, Pf growth 48h inconclusive
CCn1c(CNC(=O)C23CC4CC(CC(C4)C2)C3)nnc1SCC(=O)Nc1nnc(C)s1	Pf growth 96h 7.38µM (no result: Pf growth 48h)
Cc1cnc(C(=O)Nc2ccccc2-n2cccc2)cn1	Pf growth 96h 12µM
O=C(c1cc2ccccc2o1)c1cccs1	Shiga inhibitor 81.7, Cycloheximide cs 49.5 (no result: Pf growth 96h)
O=[N+]([O-])c1ccc(Nc2ccc(Cl)cc2)nc1	none
CCCC(=O)Nc1cccc(C(=O)Nc2ccccc2OCC)c1	Pf growth 96h inconclusive, Pf growth 48h inconclusive
Cc1ccc(CN2CC(C(=O)NNC(=O)c3ccc(F)cc3)CC2=O)cc1 (stereo not given)	none (no result: Shiga inhibitor, Cycloheximide cs)
Cc1cc(NC(=O)c2ccc(C)c(C)c2)no1	Pf growth 96h inconclusive, Cycloheximide cs 37 (no result: Shiga inhibitor)
CCCCn1c(N)c(N(CCOC)C(=O)COC(=O)C(C)Oc2ccc(Cl)cc2)c(=O)[nH]c1=O (stereo not given)	none (no result: Shiga inhibitor, Cycloheximide cs)
CCOC(=O)NC(=O)/C(C#N)=C\Nc1ccc(Cl)cc1Cl	Cycloheximide cs 31.9
O=C(NCCN1CCCCC1)Nc1ccc(F)cc1F	none
O=C(Nc1c(Cl)cccc1Cl)c1cc(-c2ccco2)on1	none
COc1ccc(CNC(=O)[C@@H](NC(=O)C2CCN(C(=O)[C@@H](N)Cc3ccccc3)CC2)C(C)C)cc1	none
CN1C(=O)C(=Cc2ccc(N3CCOCC3)o2)C(=O)N(C)C1=O	none
Cc1ccc2[nH]c3c(c2c1)CCCC3NC(=O)CCl (stereo not given)	Pf growth 96h 13µM, Pf growth 48h 2.3µM (no result: Shiga inhibitor)
O=C(NCCN1CCN(c2cccc(Cl)c2)CC1)c1ccc(CSc2nc3ccncc3[nH]2)cc1	Pf growth 96h inconclusive, Pf growth 48h 1.65µM
Brc1ccc(OCCCCN2CCCCC2)cc1	Pf growth 96h 5.2µM
COc1ccc(CCC(C)NCC2CCCCC2)cc1 (stereo not given)	Pf growth 96h 13µM, Pf growth 48h inconclusive
COc1cc(OC)cc(C(=O)OCC(=O)NCc2ccco2)c1	none (no result: Shiga inhibitor, Cycloheximide cs)
Cn1c(SCC(=O)Nc2ccc3nc(SCC(=O)N4CCCC4)sc3c2)nnc1-c1ccc(N)cc1	Pf growth 96h 1.3µM (no result: Pf growth 48h)
CCn1c(SCC(=O)OC(C)C)nnc1-c1ccccc1	none
C=C(C)c1cccc(C(C)(C)NC(=O)NCc2ccncc2)c1	Pf growth 96h inconclusive, Pf growth 48h 13µM
CC(=O)N(c1cccc(Br)c1)c1nc(C)cc(C)c1C#N	none
NC(=O)c1ccc[n+](CC(=O)Nc2ccccc2C(=O)O)c1	none
CCOc1ccccc1N(CC)C(=O)c1nn(C)c2c1CSc1ccccc1-2	Pf growth 48h inconclusive
CCN(CC)S(=O)(=O)c1ccc(N2CCCC2)c(NC(=O)Cc2cc(OC)c(OC)c(OC)c2)c1	Pf growth 96h inconclusive, Pf growth 48h 7.38µM
COc1cccc(NC(=O)C(=O)NCC(c2ccco2)N2CCc3ccccc3C2)c1 (stereo not given)	Pf growth 96h inconclusive, Pf growth 48h 12µM (no result: Shiga inhibitor, Cycloheximide cs)
Cc1cccc(Nc2nc(N)nc(CCl)n2)c1C	Shiga inhibitor 59, Pf growth 96h 1.5µM, Pf growth 48h inconclusive, Cycloheximide cs 53
Cc1ccc(S(=O)(=O)N(C)c2cccc3cccnc23)cc1	none (no result: Pf growth 96h, Pf growth 48h)
CCOc1ccc(C2C(C#N)=C(N)Oc3cc(C)n(CCN(C)C)c(=O)c32)cc1OCC (stereo not given)	Pf growth 96h 12µM
NC(=O)CC(NC(=O)c1cccc(Br)c1)c1ccc(N2CCN(c3ccccn3)CC2)c([N+](=O)[O-])c1 (stereo not given)	Pf growth 96h inconclusive
Cn1c(=O)oc2cc(S(=O)(=O)Nc3ccc(F)cc3)ccc21	none
CCOc1ccc(NC(=O)CC2C(=O)N(CC)C(=S)N2CCN2CCOCC2)cc1 (stereo not given)	Pf growth 48h inconclusive
COc1ccc(/C=C2\CCn3c2nc2cc(C(=O)O)ccc2c3=O)cc1O	Pf growth 96h 13.1µM
CCCCn1c(N)c(N(CCOC)C(=O)c2nn(CC)c(=O)c3ccccc23)c(=O)[nH]c1=O	none (no result: Shiga inhibitor, Cycloheximide cs)
FC(F)(F)c1ccc(CN2C[C@@H]3C(c4ccccc4)C4(c5cccnc5)CC3(C4)[C@H]2c2ccccc2)cc1 (stereo not given in full)	Pf growth 96h 3.29µM, Pf growth 48h 2.33µM
COc1nc(C)ccc1-c1noc(-c2ccco2)n1	Shiga inhibitor 81.2, Cycloheximide cs 39.4 (no result: Pf growth 96h)
Cc1occc1-c1nnc(SCC(=O)c2ccc(F)cc2)n1Cc1ccco1	Cycloheximide cs 12 (no result: Pf growth 96h)
O=C(CCCCCN1C(=O)c2cccc3cccc(c23)C1=O)NO	none (no result: Pf growth 96h, Pf growth 48h)
